Experimental findings from PubChem BioAssay are described below.

The structures appear in SMILES notation. Calls of active or inactive are those of the source. No rule for the calls is given here.

A word on the inhibition: it is the percentage by which the read-out fell short of the control.

The nature of this assay: Brca1-Bard1 BiLC signal decrease – luminescence, single concentration, counter-screen for Mdm2/MdmX interaction inhibitor project, confirmation (AID 504668). The settings on record: Brca1/Bard1 bimolecular luciferase complementation counterscreen, at 8 µM, hits give high values. A general note: Counterscreens check selectivity or assay interference.
As to `CCC(NC(=O)Nc1nnc(C(F)(F)F)s1)(C(F)(F)F)C(F)(F)F`, the inhibition was 26.3% (active).

With `CCOc1ccc2[nH]c3c(N4CCc5ccccc5C4)ncnc3c2c1`, the inhibition was 35.8% (active).

Turning to `Cc1ccc(C(=O)Nc2nc(-c3ccccn3)cs2)s1`, the inhibition is 34.6% (active).

`O=C(CCCN1C(=O)/C(=C\c2ccccc2)SC1=S)Nc1ccccc1O`: the inhibition was 30.3% (active).

Take `Cc1ccc(-c2oc3ccccc3c(=O)c2O)cc1`: the inhibition is 24.8% (active).

As to `O=C(NC(Cc1c[nH]c2ccccc12)C(=O)Nc1ccc(OC(F)(F)F)cc1)c1cccs1` (stereo not given), the inhibition is 25.7% (active).

Take `Cc1ccc(S(=O)(=O)Nc2cc(-c3nn(C)c(=O)c4ccccc34)ccc2N2CCOCC2)cc1`: the inhibition was 29.6% (active).

Consider `COc1cccc(/C=N/NC(=O)c2cc(-c3cccn3C)n[nH]2)c1O`, for which the inhibition is 32.4% (active).

For `O=C(CCl)Nc1cn(-c2ccccc2)nc1-c1ccc(F)cc1`, the inhibition was 32.9% (active).

For `COc1ccc(OC)c2[nH]c(C(=O)N/N=C/c3ccccc3O)cc12`, the inhibition was 32.5% (active).

In the case of `Cc1[nH]c(N=Nc2ccccc2)nc1N=Nc1ccccc1`, the inhibition is 24.1% (active).

Turning to `O=C(N/N=C(\Cc1ncc[nH]1)c1ccccc1)c1ccncc1`, the inhibition was 30.3% (active).

For the compound `C=C(C(=O)Oc1ccccc1C(C)(C)C)c1ccccc1`, the inhibition is 34% (active).

With `COc1ccc(C(=O)N/N=C(\Cc2ncc[nH]2)c2ccccc2)cc1`, the inhibition was 25.7% (active).

Consider `Cc1ccc(NC(=O)c2ccccc2NS(=O)(=O)c2ccc(Cl)s2)cc1`, for which the inhibition was 28.9% (active).

As for `CC(C)(C)c1ccc(-c2nnc3sc(-c4ccccn4)nn23)cc1`, the inhibition was 30.2% (active).

Consider `CCOc1cc(/C=C2/NC(=O)N(CC(=O)Nc3cccc(C)c3)C2=O)ccc1OC`, for which the inhibition is 32.2% (active).

Consider `C#CCOCCOCCOCCNc1nc(N2CCN(C(=O)CCCCCCCCCCNC(=O)Cn3cc(C[C@@H](C)O)nn3)CC2)nc(N2CCN(C(=O)CCCCCCCCCCNC(=O)[C@@H]([C@H](C)CC)n3cc(CCCCCN)nn3)CC2)n1`, for which the inhibition is 27.2% (active).

Consider `O=C(NC1CCCc2c1cnn2-c1ccccc1F)c1ccccn1` (stereo not given), for which the inhibition was 28.6% (active).

With `Cc1cc(C)c2nc(N3CCC(C(=O)NCCCN4CC(C)CC(C)C4)CC3)sc2c1` (stereo not given), the inhibition is 32.3% (active).

As for `O=C(NC(CSCc1ccccc1)C(=O)N/N=C/c1ccc(O)cc1O)c1ccc([N+](=O)[O-])cc1` (stereo not given), the inhibition is 34.3% (active).

For `CCCCN(CC)CCNC(=O)c1cc2c(-c3ccc(Cl)cc3)nn(C)c2s1`, the inhibition is 31.2% (active).

In the case of `CN1CCN(C(c2ccc(C(F)(F)F)cc2)c2cc(Cl)c3cccnc3c2O)CC1` (stereo not given), the inhibition was 24.6% (active).

As to `O=C(CCl)Nc1cn(-c2ccccc2)nc1-c1ccccc1`, the inhibition was 33.7% (active).

With `Cn1c(C(=O)NCc2ccccc2)cc2oc3ccccc3c21`, the inhibition was 32.1% (active).

In the case of `COc1ccc(Cc2nnc(N/N=C/c3ccc(O)cc3)[nH]c2=O)cc1OC`, the inhibition was 24.8% (active).

On to `O=C(Nc1nc(-c2ccccn2)cs1)c1ccccc1-n1cnnn1`, for which the inhibition is 29.6% (active).

On to `CN1C(=O)/C(=C\c2cc(N=Nc3ccccc3)ccc2O)SC1=S`, for which the inhibition is 34.4% (active).

For the compound `O=C(C#Cc1ccccc1)Nc1cccc(F)c1`, the inhibition is 30.5% (active).

As for `COc1cc(OC)cc(C(=O)Oc2c(CN3CCOCC3)cc(Cl)c3cccnc23)c1`, the inhibition was 33.8% (active).

For `Nc1cccc2nc3ccccc3cc12`, the inhibition is 32.2% (active).

`COc1ccccc1OCC(=O)N/N=C/c1c(O)ccc2ccccc12`: the inhibition is 27.8% (active).

Take `O=C(Cc1ccccc1)N/N=C/c1cc(Br)cc(Cl)c1O`: the inhibition was 29.2% (active).

With `O=C(Nc1cccc([N+](=O)[O-])c1)c1cc2ccccc2cc1O`, the inhibition was 31% (active).

For the compound `O=C(NNC(=O)c1ccccc1OCc1ccccc1)c1ccccc1O`, the inhibition is 34.8% (active).

As to `CCc1ccc(S(=O)(=O)/N=C2\C=C(Nc3ccc(C(=O)O)cc3)C(=O)c3ccccc32)cc1`, the inhibition was 33.2% (active).

For the compound `CCOc1ccc(-c2nnc(SCC(=O)Nc3ccc4c(c3)c3ccccc3n4CC)n2N)cc1`, the inhibition is 23.1% (active).

On to `CCOC(=O)c1nc(NNC(=O)c2ccc([N+](=O)[O-])cc2)sc1C`, for which the inhibition is 27.4% (active).

On to `COc1ccc(Nc2ncnc3ccc(Br)cc23)cc1OC`, for which the inhibition was 30.5% (active).

As for `C=CCc1cccc(/C=N/NC(=O)c2ccc3nc[nH]c3c2)c1O`, the inhibition is 26.2% (active).
